Measurements reported in PubChem BioAssay (NCI).
This is part of a sample that, as a whole, favours compounds with a hit. Of some 83,000 tested, about 20% had one in any assay.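 Interpretation: 100, growth as untreated; towards 0, rising growth inhibition; 0, no net growth; 0 to -100, cell death. Compounds scoring below 10 were considered active.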 Calls of active or inactive are those of the source.

Legend:
Assay in all cases: NCI-60 one-dose screen, 48 h (100 = growth as untreated, 0 = no growth, -100 = all killed)
Details in all cases: 10 µM unless noted
SK-MEL-2 melanoma = test system: SK-MEL-2 melanoma
EKVX NSCLC = test system: EKVX NSCLC
SN12C renal = test system: SN12C renal
UO-31 renal = test system: UO-31 renal
TK-10 renal = test system: TK-10 renal
ACHN renal = test system: ACHN renal
CAKI-1 renal = test system: CAKI-1 renal
A498 renal = test system: A498 renal
CCRF-CEM leukemia = test system: CCRF-CEM leukemia
MOLT-4 leukemia = test system: MOLT-4 leukemia

Measured: growth

COc1ccc2nc(N/N=C(\C)c3ccccn3)cc(C)c2c1
inactive: SN12C renal 11.8% | TK-10 renal 18.4%
active: SK-MEL-2 melanoma -22.8% | EKVX NSCLC -84.4% | UO-31 renal -31% | ACHN renal -13.8% | CAKI-1 renal -3.71% | A498 renal -64.5% | CCRF-CEM leukemia -37.4% | MOLT-4 leukemia -49.9%

CC[C@@H](C)/C=C(C)/C=C/C(O)=C1\C(=O)N[C@@H](Cc2ccc(OC(=O)[C@@](OC)(c3ccccc3)C(F)(F)F)cc2)C1=O
inactive: SK-MEL-2 melanoma 80.2% | EKVX NSCLC 54.1% | SN12C renal 86.5% | UO-31 renal 70.9% | TK-10 renal 96.8% | ACHN renal 103% | CAKI-1 renal 30.5% | A498 renal 64.7% | CCRF-CEM leukemia 29.7% | MOLT-4 leukemia 41.6%

O=C(N/N=C/c1ccc(Cl)cc1Cl)c1ccccc1Nc1cccc(C(F)(F)F)c1
inactive: SK-MEL-2 melanoma 54.9% | SN12C renal 53.3% | UO-31 renal 25.7% | TK-10 renal 106% | ACHN renal 35.9% | CAKI-1 renal 55.5% | CCRF-CEM leukemia 32.4% | MOLT-4 leukemia 55.8%
active: EKVX NSCLC -27.9% | A498 renal -7.44%

COc1ccc(Cl)cc1Nc1nc(C(F)(F)F)ccc1C(=O)N/N=C/c1c(Cl)cccc1Cl
active: A498 renal -21.9%
inactive: SK-MEL-2 melanoma 28.3% | EKVX NSCLC 60.5% | SN12C renal 63% | UO-31 renal 31.2% | TK-10 renal 67.2% | ACHN renal 39.2% | CAKI-1 renal 34.9% | CCRF-CEM leukemia 13.8% | MOLT-4 leukemia 14.4%

COc1cccc(C2=NN(C(C)=O)C(c3cc(OC)c(OC)c(OC)c3)C2)c1 (stereo not given)
active: UO-31 renal -29.9% | CCRF-CEM leukemia -7.81% | MOLT-4 leukemia 9.77%
inactive: SK-MEL-2 melanoma 26.9% | EKVX NSCLC 47.4% | SN12C renal 42.7% | TK-10 renal 78.4% | ACHN renal 56.1% | CAKI-1 renal 216% | A498 renal 71.3%

O=C(Nc1ccc2c(c1)C(=O)c1ccccc1-2)c1ccccc1
inactive: SK-MEL-2 melanoma 82.4% | EKVX NSCLC 97.4% | SN12C renal 56.9% | UO-31 renal 69.7% | TK-10 renal 46.9% | ACHN renal 63.8% | CAKI-1 renal 74.7% | A498 renal 66.4% | CCRF-CEM leukemia 101% | MOLT-4 leukemia 97.7%

CCc1ccc(-c2nc(SCC(=O)NC3CCCCC3)n[nH]2)cc1
inactive: SK-MEL-2 melanoma 10.2% | EKVX NSCLC 42.1% | SN12C renal 76.4% | UO-31 renal 69.8% | TK-10 renal 88.8% | ACHN renal 64.2% | CAKI-1 renal 85.9% | A498 renal 86.4% | CCRF-CEM leukemia 55.3% | MOLT-4 leukemia 61.6%

O=C(Oc1ccccc1)C(Br)C(Br)c1ccccc1 (stereo not given)
inactive: SK-MEL-2 melanoma 95.3% | EKVX NSCLC 136% | SN12C renal 109% | UO-31 renal 93.3% | TK-10 renal 83% | ACHN renal 78.2% | A498 renal 91.3%
active: CAKI-1 renal -66.7% | CCRF-CEM leukemia -28.7% | MOLT-4 leukemia 7.62%

Oc1c(Cl)cc(Oc2cc(Cl)c(O)c(CN3CCOCC3)c2)cc1CN1CCOCC1
inactive: SK-MEL-2 melanoma 88.2% | EKVX NSCLC 90.5% | SN12C renal 95.4% | UO-31 renal 71.1% | TK-10 renal 95.1% | ACHN renal 84.9% | CAKI-1 renal 78% | A498 renal 84.7% | CCRF-CEM leukemia 107% | MOLT-4 leukemia 80.4%

Cn1c(=O)c2[nH]c(=S)n(Cc3ccccc3)c2n(C)c1=O
inactive: SK-MEL-2 melanoma 104% | EKVX NSCLC 125% | SN12C renal 99% | UO-31 renal 91.4% | TK-10 renal 104% | ACHN renal 96.1% | CAKI-1 renal 111% | A498 renal 92.8% | CCRF-CEM leukemia 113% | MOLT-4 leukemia 81.9%

O=C(O)c1ccc(CNS(=O)(=O)c2ccc3ccccc3c2)cc1
active: SK-MEL-2 melanoma 0.434%
inactive: EKVX NSCLC 111% | SN12C renal 100% | UO-31 renal 94.7% | TK-10 renal 109% | ACHN renal 101% | CAKI-1 renal 112% | A498 renal 102% | CCRF-CEM leukemia 117% | MOLT-4 leukemia 84.1%

CCOC(=O)CNC(=O)C1(NC(=O)CNC(=O)OCc2ccccc2)CCCC1
inactive: SK-MEL-2 melanoma 107% | EKVX NSCLC 99.4% | SN12C renal 93.8% | UO-31 renal 98.6% | TK-10 renal 102% | ACHN renal 103% | CAKI-1 renal 95.2% | A498 renal 102% | CCRF-CEM leukemia 102% | MOLT-4 leukemia 106%

COc1ccc2cc(C3=CC(=O)CCC3)ccc2c1
inactive: SK-MEL-2 melanoma 92.7% | EKVX NSCLC 99.1% | SN12C renal 97.2% | UO-31 renal 92.4% | TK-10 renal 100% | ACHN renal 107% | CAKI-1 renal 102% | CCRF-CEM leukemia 90.9% | MOLT-4 leukemia 92.9%
active: A498 renal -87.9%

O=C(Nc1ccc(Cl)cc1)Nc1ccccc1CNc1nc(Nc2ccc(OCCN3CCCC3)cc2)ncc1Cl
active: UO-31 renal -6.76% | TK-10 renal -51.5% | ACHN renal -54.4% | CAKI-1 renal 5.67% | CCRF-CEM leukemia 4.29% | MOLT-4 leukemia -13.4%
inactive: SK-MEL-2 melanoma 102% | EKVX NSCLC 33.7% | SN12C renal 93.2% | A498 renal 75.6%

O=C(COc1ccc(/C=C2\Oc3ccc4ccccc4c3C2=O)cc1)c1ccc(Cl)cc1
inactive: SK-MEL-2 melanoma 73.8% | EKVX NSCLC 103% | SN12C renal 98.9% | TK-10 renal 114% | ACHN renal 107% | CAKI-1 renal 98.8% | A498 renal 155% | MOLT-4 leukemia 33.8%
active: UO-31 renal 5.25% | CCRF-CEM leukemia -26.9%

Cc1cc2ccccn2c1C(=O)c1ccc(C(=O)c2ccccc2)cc1
inactive: SK-MEL-2 melanoma 15% | EKVX NSCLC 91.8% | SN12C renal 94.5% | UO-31 renal 62.5% | TK-10 renal 98.7% | ACHN renal 93% | CAKI-1 renal 106% | A498 renal 90.5% | CCRF-CEM leukemia 86.6% | MOLT-4 leukemia 78.4%

COC(=O)N/N=C/c1coc2ccc(Cl)cc2c1=O
inactive: SK-MEL-2 melanoma 68.5% | EKVX NSCLC 85.4% | SN12C renal 88.1% | UO-31 renal 84.1% | TK-10 renal 120% | ACHN renal 91.6% | CAKI-1 renal 81.8% | A498 renal 111% | CCRF-CEM leukemia 90.7% | MOLT-4 leukemia 84.2%

CCOC(CNCc1cc(C)c2[nH]c3ccccc3c2c1C)OCC
inactive: SK-MEL-2 melanoma 62.2% | EKVX NSCLC 90% | SN12C renal 69.7% | UO-31 renal 45.1% | TK-10 renal 77.3% | ACHN renal 88.3% | CAKI-1 renal 71.4% | A498 renal 39.8% | CCRF-CEM leukemia 77.5% | MOLT-4 leukemia 62.5%

C[C@]12CCC(=O)C=C1CC[C@H]1[C@@H]3C[C@@H](O)[C@](O)(C(=O)CO)[C@@]3(C)C[C@H](O)[C@@]12F
inactive: SK-MEL-2 melanoma 109% | EKVX NSCLC 88.4% | SN12C renal 82.9% | UO-31 renal 74.1% | TK-10 renal 104% | ACHN renal 104% | CAKI-1 renal 78.5% | A498 renal 97.2% | CCRF-CEM leukemia 97.1% | MOLT-4 leukemia 84.1%

O=C(NCCNC(=O)Oc1cccc2ccccc12)Oc1cccc2ccccc12
inactive: SK-MEL-2 melanoma 88.7% | EKVX NSCLC 92.9% | SN12C renal 105% | UO-31 renal 45.4% | TK-10 renal 92.3% | ACHN renal 85.3% | CAKI-1 renal 95% | A498 renal 89.2% | CCRF-CEM leukemia 65.2% | MOLT-4 leukemia 80.6%

COC(=O)c1cc2oc(/C=N\NC(=O)c3cc4oc(C)c(C)c4[nH]3)cc2[nH]1
inactive: SK-MEL-2 melanoma 109% | EKVX NSCLC 91.6% | SN12C renal 120% | UO-31 renal 94.7% | TK-10 renal 132% | ACHN renal 104% | CAKI-1 renal 80.5% | A498 renal 115% | CCRF-CEM leukemia 83.7% | MOLT-4 leukemia 82.1%

CCOC(=O)c1sc(NC(=O)COc2cccc(/C=C3\CCc4cc(OC)ccc4C3=O)c2)nc1C
active: CCRF-CEM leukemia -17.2% | MOLT-4 leukemia 7.22%
inactive: SK-MEL-2 melanoma 42.6% | EKVX NSCLC 82.9% | SN12C renal 48.9% | UO-31 renal 14% | TK-10 renal 89.3% | ACHN renal 85.7% | CAKI-1 renal 60.2% | A498 renal 85.8%

Cc1cc(=O)oc2cc(OCCn3c(C)nn(-c4ccc(Cl)cc4)c3=O)ccc12
active: SK-MEL-2 melanoma 3.55%
inactive: EKVX NSCLC 58.7% | SN12C renal 51.8% | UO-31 renal 42.8% | TK-10 renal 59.6% | ACHN renal 41.9% | CAKI-1 renal 19.5% | A498 renal 25.7% | CCRF-CEM leukemia 13.4% | MOLT-4 leukemia 37.6%

C[C@@H]1CN(c2nc3c(cc2F)c(=O)c(C(=O)O)cn3C(C)(C)C)C[C@H](C)N1
inactive: SK-MEL-2 melanoma 97.1% | EKVX NSCLC 104% | SN12C renal 104% | UO-31 renal 94.2% | TK-10 renal 102% | ACHN renal 99.8% | A498 renal 107% | CCRF-CEM leukemia 102% | MOLT-4 leukemia 101%
active: CAKI-1 renal -7.72%

O=c1[nH]c(SCc2ccccc2)nc2nc(Nc3ccc(NC(=S)Nc4ccccc4)cc3)nc(-c3ccc(O)cc3O)c12
inactive: SK-MEL-2 melanoma 87.8% | EKVX NSCLC 95.9% | SN12C renal 88% | UO-31 renal 107% | TK-10 renal 133% | ACHN renal 89.5% | CAKI-1 renal 101% | A498 renal 108% | CCRF-CEM leukemia 94.5% | MOLT-4 leukemia 93%

CC1=C([Se]CC(OC(=O)[C@@H](CSSC(C)(C)C)NC(=O)C(C)(C)C)C(=O)NCCCCCC(=O)OCc2ccccc2)C(=O)c2ccccc2C1=O (stereo not given in full)
active: SK-MEL-2 melanoma -24.2% | EKVX NSCLC -24.2% | SN12C renal 2.42% | UO-31 renal -78.5% | TK-10 renal -29.3% | ACHN renal -10.9% | CAKI-1 renal -19.3% | A498 renal -5.18% | CCRF-CEM leukemia 3% | MOLT-4 leukemia 5.23%

COc1cc(-c2nc3nc4sc(C)c(C)c4c(=O)n3[nH]2)cc(OC)c1OC
inactive: SK-MEL-2 melanoma 80.1% | EKVX NSCLC 88% | SN12C renal 93.6% | UO-31 renal 54.7% | TK-10 renal 110% | ACHN renal 83.2% | CAKI-1 renal 61.8% | A498 renal 74.5% | CCRF-CEM leukemia 61% | MOLT-4 leukemia 68.3%
